Experimental findings from PubChem BioAssay (Tox21) are described below.

Results filed as inconclusive are left out. Where a call stands in place of a potency, no number is given. Activity calls are given as the source filed them. The call rests on the fitted dose curve.

In this experiment the target is Peroxisome proliferator-activated receptor gamma (Homo sapiens) (UniProt P37231). Nature of the experiment: qHTS assay to identify small molecule antagonists of the peroxisome proliferator-activated receptor gamma (PPARg) signaling pathway (AID 743191). Further: nearly all actives have a fitted effect of over 30% in size. To be noted: HEK293H PPARg-UAS-bla, beta-lactamase ratio, antagonist, 17 h; series mostly up to 62.6 µM. An excerpt: U.S. Tox21 Program National Center for Advancing Translational Sciences [NCATS] NIH Chemical Genomics Center [NCGC] U.S. Environmental Protection Agency [EPA] National Institutes of Environmental Health Sciences [NIEHS] National Toxicology Program [NTP] U.S. Food and Drug Administration [FDA] Tox21 Assay Overview: The peroxisome proliferator-activated receptors (PPARs) are lipid-activated transcription factors of the nuclear receptor superfamily with three distinct subtypes namely PPAR alpha, PPAR delta (also called PPAR beta) and PPAR gamma (PPARg). All these subtypes heterodimerize with Retinoid X receptor (RXR) and these heterodimers regulate transcription of various genes. PPAR-gamma receptor (glitazone receptor) is involved in the regulation of glucose and lipid metabolism. To identify the compounds that inhibit PPAR-gamma signaling, GeneBLAzer PPAR gamma UAS-bla HEK293H cell line (Invitrogen, Carlsbad, CA, USA) containing a beta-lactamase reporter gene under control of an Upstream Activator Sequence (UAS) was used to screen the Tox21 compound library.
Sequence of Peroxisome proliferator-activated receptor gamma (Homo sapiens) (P37231 whole entry, looked up): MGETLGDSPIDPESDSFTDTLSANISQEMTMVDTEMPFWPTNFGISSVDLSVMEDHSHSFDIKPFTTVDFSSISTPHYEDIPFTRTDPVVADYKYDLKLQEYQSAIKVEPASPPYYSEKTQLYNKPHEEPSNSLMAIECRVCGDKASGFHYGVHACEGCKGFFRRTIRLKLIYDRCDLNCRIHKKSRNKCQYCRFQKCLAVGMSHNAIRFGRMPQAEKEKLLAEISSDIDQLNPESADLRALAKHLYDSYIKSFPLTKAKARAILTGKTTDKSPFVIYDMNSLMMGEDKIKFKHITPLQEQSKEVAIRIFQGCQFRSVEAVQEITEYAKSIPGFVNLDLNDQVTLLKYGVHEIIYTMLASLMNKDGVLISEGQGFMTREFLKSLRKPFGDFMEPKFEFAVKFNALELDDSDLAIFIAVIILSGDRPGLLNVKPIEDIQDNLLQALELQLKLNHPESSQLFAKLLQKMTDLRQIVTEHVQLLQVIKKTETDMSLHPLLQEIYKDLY
Tox21 Assay Protocol Summary: PPARg-bla cells were dispensed at 3000 cells/6uL/well in 1536-well black wall/clear bottom plates using a Multidrop Combi (Thermo Fisher Scientific, Waltham, MA) dispenser. After the assay plates were incubated at 37C and 5% CO2 for 5 h, 23 nL of compounds dissolved in DMSO, positive controls or DMSO only was transferred to the assay plate by a Pintool station (Kalypsys, San Diego, CA). The assay plates were incubated at 37C for 17 h. After 1 uL of LiveBLAzerTM B/G FRET substrate was added using a Bioraptr Flying Reagent Dispenser (FRD) workstation (Beckman Coulter, Indianapolis, IN, USA), the plates were incubated at room temperature for 1 h, and fluorescence intensity was measured by an Envision plate reader (PerkinElmer, Shelton, CT).
On the technique in general: qHTS replaces the single test concentration by a dilution series.
For `COC(=O)CSc1cc(N=c2sc(=O)n3n2CCCC3)c(F)cc1Cl`, the Potency entry was “inactive”.

For `CCCCCCCCCCCCCCCC(=O)OC/C=C(C)/C=C/C=C(C)/C=C/C1=C(C)CCCC1(C)C`, the Potency entry is “inactive”.

Take `C[Si](C)O[Si](C)(C)O[Si](C)(C)O[Si](C)C`: the Potency entry was “inactive”.

For `Cc1c(Cn2ccnc2)c2ccccc2n1CCC(=O)O`, the Potency entry is “inactive”.

As to `CN1CCN(C2=Nc3ccccc3Sc3ccc(Cl)cc32)CC1`, the Potency entry is “inactive”.

`CC(=O)Nc1ccc(/C=N/NC(N)=S)cc1`: the Potency result was “inactive”.

Regarding `N#CCc1cccc(C(F)(F)F)c1`, the Potency entry was “inactive”.

Consider `CC(C)(C)c1cc(CO)cc(C(C)(C)C)c1O`, for which the Potency entry was “inactive”.

As for `C=Cc1c(C)c2cc3[nH]c(cc4nc(cc5nc(cc1[nH]2)C(C)=C5CCC(=O)O)C(CCC(=O)O)=C4C)c(C)c3C=C`, the Potency entry was “inactive”.

In the case of `N#Cc1cc2ccccc2c2ccccc12`, the Potency entry is “inactive”.

For `O=C1Nc2cc(Cl)ccc2Oc2ccccc21`, the Potency result was “inactive”.

For `CCN(CC)CCOC(=O)C1(c2ccccc2)CCCC1`, the Potency result was “inactive”.

For the compound `CCCCC(CC)(CO)CO`, the Potency result is “inactive”.

For `CCCc1ccccc1`, the Potency result was “inactive”.

With `CC(C)(C)c1ccc(S)cc1`, the Potency result is “inactive”.

As for `c1ccc(-c2nc[nH]c2-c2ccccc2)cc1`, the Potency entry was “inactive”.

As to `CCCCCCCCCCCCCCCBr`, the Potency result was “inactive”.

Turning to `CCCCCc1ccc(N)cc1`, the Potency entry was “inactive”.

Turning to `CN(C)C/C=C(/c1ccc(Br)cc1)c1cccnc1`, the Potency result was “inactive”.

Turning to `O=C(O)/C=C/c1cnc[nH]1`, the Potency result was “inactive”.

On to `CC(=O)OCCc1ccccc1`, for which the Potency entry was “inactive”.

As for `CC(O)C1CCCCC1` (stereo not given), the Potency result was “inactive”.

In the case of `Cc1ccccc1N=Nc1ccc(N=Nc2c(O)ccc3ccccc23)c(C)c1`, the Potency result was “inactive”.

Consider `CCCC[C@H]1CN(CC2CCOCC2)C(=O)OC12CCN(C1(C)CCN(C(=O)c3c(C)ncnc3C)CC1)CC2`, for which the Potency result is “inactive”.

Turning to `CCOc1nc2cccc(C(=O)O)c2n1Cc1ccc(-c2ccccc2-c2nn[nH]n2)cc1`, the Potency entry is “inactive”.

For `CC(=O)NCCCS(=O)(=O)O`, the Potency entry is “inactive”.

For `O=C(C(=O)c1ccc(Br)cc1)c1ccc(Br)cc1`, the Potency result was “inactive”.

`O=C(c1ccc(O)cc1)c1ccc(O)cc1`: the Potency entry is “inactive”.

On to `CCCCOC(O)CC` (stereo not given), for which the Potency result is “inactive”.

As to `Cc1cccc(Oc2ccccc2)c1`, the Potency result is “inactive”.

Turning to `C1CCC2OC2C1` (stereo not given), the Potency entry is “inactive”.

Consider `O=C(NS(=O)(=O)/C=C/c1cccs1)c1ccc(F)cc1Br`, for which the Potency result is “inactive”.

On to `CC(=O)SCc1ccco1`, for which the Potency result was “inactive”.

In the case of `CCN(CC)C(C)=O`, the Potency result was “inactive”.

Turning to `CC(C)NCC(O)c1cc(O)cc(O)c1` (stereo not given), the Potency entry is “inactive”.

For the compound `Cc1ccc(C(=O)C(C)CN2CCCCC2)cc1` (stereo not given), the Potency result is “inactive”.

With `CC(CN)CCCN` (stereo not given), the Potency result is “inactive”.

On to `CCN1CCC[C@H]1CNC(=O)c1c(OC)ccc(Br)c1OC`, for which the Potency entry was “inactive”.

Take `Cc1occc1S`: the Potency entry was “inactive”.

On to `Cc1cccc(OCCOc2cccc(C)c2)c1`, for which the Potency entry was “inactive”.
